Screening data as filed in PubChem BioAssay.
In the library only some 2.6% were active in any assay of this set; here they are far more common.
PAFAH1B3 inh: PAFAH1B3 (human) inhibition; Q15102; recombinant PAFAH1B3, FP-rhodamine probe, fluorescence polarization; inhibition, % at 3.39 µM; 340,000 tested, 0.28% active; AID 492972;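 active = inhibition above the screen-wide average of all tested compounds plus 3 SD, cut at about 25% in these data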;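 note: 0% = enzyme with DMSO only and 100% = wells lacking PAFAH1B3 protein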
Target sequence (Q15102 whole entry, looked up): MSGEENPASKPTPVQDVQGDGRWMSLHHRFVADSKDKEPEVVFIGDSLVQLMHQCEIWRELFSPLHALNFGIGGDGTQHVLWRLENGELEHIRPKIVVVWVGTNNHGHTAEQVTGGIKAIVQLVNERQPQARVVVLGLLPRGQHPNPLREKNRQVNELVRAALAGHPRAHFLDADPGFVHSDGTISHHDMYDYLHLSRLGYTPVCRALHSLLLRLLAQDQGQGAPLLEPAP
PAFAH2 inh: inhibitors of human PAFAH2 | 340,000 tested, 0.99% active | Q99487 | inhibition, % at 3.39 µM | recombinant PAFAH2, FP-rhodamine activity probe, fluorescence polarization;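 active = inhibition above the mean over all tested compounds plus 3 SD, cut at about 30% in these data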;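 note: inhibitors block probe labeling of enzyme so polarization drops; 0% = enzyme with DMSO and 100% = wells lacking PAFAH2 protein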
PKA-R2B activ: PKA-R2B complex activation; PKA-R2B holoenzyme dissociation, Cy5-IP20 fluorescence polarization; R2B truncated from residue 108, S112A mutant; 0% DMSO only, 100% 113 µM cGMP; activation, % at 11.4 µM; 340,000 tested, 0.079% active; AID 504700;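 active = activation above a cutoff set at the mean over all compounds plus 3 SD, cut at about 18% in these data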;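 note: higher means more holoenzyme dissociation and a rise in polarization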
PKA-R1A activ: activates the PKA-R1A holoenzyme complex | activation, % at 11.4 µM | P00514+P68181 | AID 504707 | 340,000 tested, 0.083% active | PKA-R1A dissociation, Cy5-IP20 fluorescence polarization; scaled: DMSO 0%, 113 µM cGMP 100%;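 active = percent activation above the mean of all tested compounds plus 3 SD, cut at about 19% in these data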;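 note: higher means more PKAc released from R1A so a rise in polarization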
pPAFAH FP inh: inhibitors of human plasma PAF acetylhydrolase (pPAFAH). inhibition, % at 3.39 µM. recombinant pPAFAH, FP-rhodamine probe fluorescence polarization. 330,000 tested, 1.5% active;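 active = inhibition above the mean inhibition across the screen plus 3 SD, cut at about 25% in these data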;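 note: inhibitors block binding of the rhodamine activity-based probe so polarization drops; 0% = enzyme with DMSO and 100% = wells lacking pPAFAH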
PAFAH1B2 inh: PAFAH1B2 (human) inhibition. recombinant PAFAH1B2, FP-rhodamine activity probe, fluorescence polarization. inhibition, % at 3.39 µM. 340,000 tested, 1.2% active. AID 492953;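 active = inhibition above the mean of all tested compounds plus 3 SD, cut at about 24% in these data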;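 note: 0% = enzyme with DMSO and 100% = wells lacking PAFAH1B2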
Target sequence (P68402 whole entry, looked up): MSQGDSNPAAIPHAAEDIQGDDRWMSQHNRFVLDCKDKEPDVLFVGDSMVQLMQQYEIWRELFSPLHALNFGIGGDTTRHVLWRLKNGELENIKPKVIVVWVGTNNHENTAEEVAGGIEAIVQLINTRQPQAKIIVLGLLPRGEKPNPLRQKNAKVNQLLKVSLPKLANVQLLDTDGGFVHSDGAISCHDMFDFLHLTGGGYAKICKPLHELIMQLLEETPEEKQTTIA
An asterisk follows results filed as active.

Results for CC(C)=CCC/C(C)=C/CNC(=O)C[C@H]1C[C@H](C(=O)N2CCOCC2)[C@@]2(C)c3[nH]c4cc(CCC(=O)N(C)C)ccc4c3CCN2C1=O ?
PAFAH1B3 inh: 2; PAFAH2 inh: -1; PKA-R2B activ: 1; PKA-R1A activ: 4; pPAFAH FP inh: 30*; PAFAH1B2 inh: -2

How did NC(=O)CC(NC(=O)Cc1ccc(Cl)cc1)c1ccc(NC2CC3CCC2C3)c([N+](=O)[O-])c1 (stereo not drawn) do in these assays?
PAFAH1B3 inh: 12; PAFAH2 inh: 0; PKA-R2B activ: 2; PKA-R1A activ: -3; pPAFAH FP inh: 5; PAFAH1B2 inh: 11

Results for COc1cc(C2C(C#N)=C(N)Oc3c2ccc2ccccc32)ccc1OCC(=O)Nc1ccc(C)cc1 (stereo not drawn) ?
PAFAH1B3 inh: -17; PAFAH2 inh: -31; PKA-R2B activ: -12; PKA-R1A activ: 5; pPAFAH FP inh: 28*; PAFAH1B2 inh: -14

Results for COc1cccc(CNC(=O)CCS(=O)(=O)c2ccccc2Cl)c1 ?
PAFAH1B3 inh: 17; PAFAH2 inh: 6; PKA-R2B activ: -2; PKA-R1A activ: 3; pPAFAH FP inh: 5; PAFAH1B2 inh: 6

Results for CN(C)c1ccc(N=Nc2ccc(S(N)(=O)=O)cc2)cc1 ?
PAFAH1B3 inh: 9; PAFAH2 inh: -3; PKA-R2B activ: 1; PKA-R1A activ: 9; pPAFAH FP inh: 10; PAFAH1B2 inh: 3

How did O=C(CCN1C(=O)/C(=C\C=C\c2ccccc2)SC1=S)Nc1cccc(C(=O)O)c1 do in these assays?
PAFAH1B3 inh: 7; PAFAH2 inh: 8; PKA-R2B activ: -1; PKA-R1A activ: 9; pPAFAH FP inh: 28*; PAFAH1B2 inh: 1

Results for Clc1ccc(Oc2cccc(/C=N/n3cnnc3)c2)cc1 ?
PAFAH1B3 inh: 6; PAFAH2 inh: 3; PKA-R2B activ: -7; PKA-R1A activ: 4; pPAFAH FP inh: 12; PAFAH1B2 inh: 14

How did Cc1ccc(S(=O)(=O)N[C@@H](Cc2ccccc2)C(=O)CCl)cc1 do in these assays?
PAFAH1B3 inh: 7; PAFAH2 inh: 11; PKA-R2B activ: 5; PKA-R1A activ: -7; pPAFAH FP inh: 1; PAFAH1B2 inh: 24*

What do the screens show for `N#C/C(=C\c1ccc(OCc2ccc(C(=O)O)cc2)cc1)C(=O)NCc1ccccc1`?
PAFAH1B3 inh: 0; PAFAH2 inh: -11; PKA-R2B activ: -9; PKA-R1A activ: -11; pPAFAH FP inh: 4; PAFAH1B2 inh: 3

How did CCCN(CCC)CCCNC(=O)Cn1cnc2sc(C)c(S(=O)(=O)N3CCOCC3)c2c1=O do in these assays?
PAFAH1B3 inh: 15; PAFAH2 inh: 9; PKA-R2B activ: -4; PKA-R1A activ: 5; pPAFAH FP inh: 5; PAFAH1B2 inh: 4

Results for O=C(COc1ccc(S(=O)(=O)NC2CCCCC2)cc1)N1CCN(c2cccc(Cl)c2)CC1 ?
PAFAH1B3 inh: 5; PAFAH2 inh: -6; PKA-R2B activ: -8; PKA-R1A activ: -5; pPAFAH FP inh: 28*; PAFAH1B2 inh: 0

What do the screens show for `CC(NC(=O)COC(=O)c1cc(Cl)ccc1O)C1CC2CCC1C2` (stereo not drawn)?
PAFAH1B3 inh: 4; PAFAH2 inh: 29; PKA-R2B activ: -10; PKA-R1A activ: 5; pPAFAH FP inh: 7; PAFAH1B2 inh: 26*

What do the screens show for `CCn1c(SCC(=O)Nc2cccc(S(=O)(=O)N(C)c3ccccc3)c2)nnc1C1CC1`?
PAFAH1B3 inh: 9; PAFAH2 inh: 0; PKA-R2B activ: -6; PKA-R1A activ: -8; pPAFAH FP inh: 2; PAFAH1B2 inh: -1

How did O=C(O)CSc1cc(NS(=O)(=O)c2ccc(Br)cc2)c2ccccc2c1O do in these assays?
PAFAH1B3 inh: 63*; PAFAH2 inh: 42*; PKA-R2B activ: 1; PKA-R1A activ: -1; pPAFAH FP inh: 16; PAFAH1B2 inh: 52*

How did COc1cccc(/C=C/c2nc(C#N)c(NCC(C)C)o2)c1 do in these assays?
PAFAH1B3 inh: 4; PAFAH2 inh: 10; PKA-R2B activ: -8; PKA-R1A activ: 5; pPAFAH FP inh: 15; PAFAH1B2 inh: 3

Results for NC(=S)NN=C1CCCCCCCCCC1 ?
PAFAH1B3 inh: 3; PAFAH2 inh: 7; PKA-R2B activ: 0; PKA-R1A activ: -12; PAFAH1B2 inh: 28*

What do the screens show for `C[C@H]1CN([C@@H](C)CO)C(=O)CCCn2cc(nn2)CO[C@@H]1CN(C)C(=O)Nc1cccc(F)c1`?
PKA-R2B activ: 1; PKA-R1A activ: -6

Results for COC(=O)N/N=C/c1ccc(-c2cccc(Cl)c2)o1 ?
PAFAH1B3 inh: -4; PAFAH2 inh: -2; PKA-R2B activ: 6; PKA-R1A activ: -6; pPAFAH FP inh: 3; PAFAH1B2 inh: 0

Results for O=C(Oc1oc(-c2ccco2)nc1C=Nc1ccc(Cl)cc1)c1ccco1 ?
PAFAH1B3 inh: 11; PAFAH2 inh: 48*; PKA-R2B activ: -11; PKA-R1A activ: -3; pPAFAH FP inh: 26*; PAFAH1B2 inh: 9

What do the screens show for `Cc1cccc(NS(=O)(=O)c2cccc(C(=O)NCC3(N4CCOCC4)CCCCC3)c2)c1`?
PAFAH1B3 inh: 0; PAFAH2 inh: 2; PKA-R2B activ: -7; PKA-R1A activ: -6; PAFAH1B2 inh: 16

How did Cc1ccc(C)c(NS(=O)(=O)c2ccc(OCC(=O)N3CCCC3)cc2)c1 do in these assays?
PAFAH1B3 inh: -12; PAFAH2 inh: 5; PKA-R2B activ: -9; PKA-R1A activ: -14; pPAFAH FP inh: 25*; PAFAH1B2 inh: -1

What do the screens show for `CC(C)N(Cc1ccccc1)C(=O)CN1C(=O)NC(Cc2ccccc2)(c2ccccc2)C1=O` (stereo not drawn)?
PAFAH1B3 inh: 7; PAFAH2 inh: -8; PKA-R2B activ: -1; PKA-R1A activ: 3; pPAFAH FP inh: 5; PAFAH1B2 inh: 26*

Results for N#CCC(=O)c1ccccc1Oc1ccc(Cl)cc1 ?
PAFAH1B3 inh: 3; PAFAH2 inh: -7; PKA-R2B activ: -12; PKA-R1A activ: -6; pPAFAH FP inh: 25*; PAFAH1B2 inh: 6

What do the screens show for `Cc1ccc(S(=O)(=O)NCc2cn3c(C)csc3n2)cc1`?
PAFAH1B3 inh: -2; PAFAH2 inh: 1; PKA-R2B activ: -6; PKA-R1A activ: -5; pPAFAH FP inh: -2; PAFAH1B2 inh: 3

What do the screens show for `O=C1NC(=Nc2ccccc2)/C(=C/c2ccco2)S1`?
PAFAH1B3 inh: 7; PAFAH2 inh: 1; PKA-R2B activ: 13; PKA-R1A activ: 1; pPAFAH FP inh: 34*; PAFAH1B2 inh: -2

How did O=C1OC(Nc2cc(Br)cc3cccnc23)c2ccccc21 (stereo not drawn) do in these assays?
PAFAH1B3 inh: 69*; PAFAH2 inh: 22; PKA-R2B activ: 0; PKA-R1A activ: -7; pPAFAH FP inh: 30*; PAFAH1B2 inh: 18

Results for CCOc1ccc(OCCC(=O)OCC(=O)NC2CCCC2)cc1 ?
PAFAH1B3 inh: 8; PAFAH2 inh: -4; PKA-R2B activ: 3; PKA-R1A activ: 7; pPAFAH FP inh: 30*; PAFAH1B2 inh: 3

What do the screens show for `CN(CC(=O)NCc1ccc(F)cc1)CC(=O)Nc1ccc(Cl)c(C(F)(F)F)c1`?
PAFAH1B3 inh: -2; PAFAH2 inh: -3; PKA-R2B activ: -5; PKA-R1A activ: -5; pPAFAH FP inh: 12; PAFAH1B2 inh: 6

What do the screens show for `CC(C)NS(=O)(=O)c1ccc(OCC(=O)N2CCCC2)cc1`?
PAFAH1B3 inh: -3; PAFAH2 inh: -4; PKA-R2B activ: -10; PKA-R1A activ: -9; pPAFAH FP inh: 13; PAFAH1B2 inh: 4
